Results filed as inconclusive are left out. Active and inactive are the calls of the source. Unless noted, calls follow the shape of the dose curve; as a rule, active = well fitted curve in either direction with a large enough effect (not every such curve was filed as active); inconclusive = small, poorly fitted or top-dose-only effect, or another doubt; inactive = flat fitted curve, though single readings scatter.

Test [1] deals with Lysosomal acid glucosylceramidase (Homo sapiens) (UniProt P04062). In words: Glucocerebrosidase-p2 (AID 348; in the data active = potency below about 10 µM; also: potency is read from the fitted curve at half-maximal effect). To be noted: purified GBA, blue fluorogenic substrate, 40 min. The procedure, abridged:
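Compounds titrated from 0.6 nM upwards against 0.2 nM enzyme in pH 5.9 citric acid/KH2PO4, taurocholate, tween-20; blue fluorogenic substrate 80 uM, 40 min room temperature, stopped and read Ex 365/Em 440 for AC50.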

The nature of test [2]: AP1 Signaling Pathway (AID 357).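 Also: ME-180 reporter cells stimulated with EGF at its EC50 level; % is scaled to controls: 0 for no effect and ±100 for the full control effect.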 To be noted: ME-180 AP-1-bla reporter, EGF-induced, beta-lactamase ratio, 5 h; at 7.69 µM (top of the series) unless noted. The gist of the method:
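Titration-series screen for positive or negative modulators of EC50 EGF-induced signaling in ME-180 cells carrying an AP-1-driven beta-lactamase reporter. After 5 hours at 37 degrees Celsius, CCF4 460nm/530nm emission ratio gave %Activity; AC50 values derived.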

Test [3] concerns the target Cytochrome P450 1A2 (Homo sapiens) (UniProt P05177). In words: p450-cyp1a2 (AID 410; calls by dose curve; also: potency is read from the fitted curve at half-maximal effect;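 as to activity change, negative = inhibition: -100% = full effect of reference inhibitor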). The following applies: recombinant CYP1A2, luciferin-ME demethylation, luminescence; series mostly up to 57 µM. The procedure, abridged: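 Inhibition was calculated relative to 57 uM furafylline (full inhibition). The reaction used human CYP1A2 at 20nM with Luciferin-ME at its Km, 100uM, driven by an NADPH-regenerating system for 60 min at room temperature.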

The nature of test [4]: NFAT Signaling Pathway (AID 444).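 Also: carbachol stimulus at about its EC50 of 1 µM final; % is scaled to controls: 0 for no effect and ±100 for the full control effect.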 The following applies: Jurkat NFAT-bla M1, carbachol, beta-lactamase ratio, 5 h. The gist of the method:
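Read-out: CCF4 FRET ratio (460 nm/530 nm) after 1 h RT dye loading, used for %activity and AC50 from titration series. Cells: Jurkat NFAT-β-lactamase/M1 line, treated with compound plus 1 uM carbachol for 5 h, 37 °C.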

Test [5] in a line: Stat Signaling Pathway (AID 446).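 Also: ME-180 cervical cancer cells given 40 pM IL-6 alongside compound; SIE-controlled beta-lactamase reporter measured as 460/530 nm FRET emission ratio; % is scaled to controls: 0 for no effect and ±100 for the full control effect.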 The following applies: ME-180 SIE beta-lactamase reporter, IL-6 stimulated, 5 h; at 7.69 µM (top of the series) unless noted. The procedure, abridged: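 ME-180 SIE-bla cells; overnight plating; cpd + IL-6 40 pM, 5 h, 37 C; LiveBLAzer 2.5 h RT; 460/530 nm emission ratio. Normalized to 300 pM IL-6 and 125 nM JAK inhibitor controls.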
Test [6] addresses Glucocorticoid receptor (Homo sapiens) (UniProt P04150). In words: GR-GFP Redistribution (AID 450;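 active = compounds whose dose series gives a full or clear partial fitted curve of increased nuclear translocation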; also: potency is read from the fitted curve at half-maximal effect). To be noted: U2OS GR-GFP nuclear translocation, laser cytometry, 2 h.
Test [7] has the same target. The test is described as follows: GR-EFC Redistribution (AID 451; calls by dose curve; also: potency is read from the fitted curve at half-maximal effect). To be noted: CHO-K1 GR-EFC translocation, beta-gal luminescence, 2 h. The procedure, abridged: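 Translocation of GR-ED fusion to nuclear EA restores b-gal, read by luminescence after 1 h room-temperature detection. Engineered CHO-K1 biosensor cells, 1,000/well, exposed 2 h at 37 C to titrations up to 46 uM final.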

Test [8] deals with Mitogen-activated protein kinase 10 (Mus musculus) (UniProt Q61831). The test is described as follows: JNK3 AlphaScreen Assay (AID 530).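 Also: kinase came from lysate of stimulated human HepG2 cells; signal reports phosphorylation of biotinylated GST-cJun 1-79 at Ser73 with 10 µM ATP; % is scaled to controls: 0 for no effect and ±100 for the full control effect.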 The following applies: JNK3 lysate, c-Jun phosphorylation; series mostly up to 57.1 µM. The gist of the method:
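Room-temperature AlphaScreen kinase assay; pre-activated HepG2 lysate as JNK3 source, biotin-GST-cJun(1-79) substrate, 10 uM ATP, compound 15 min preincubation.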
For orientation: Alpha assays give light when donor and acceptor beads are brought close together.

Test [9] can be described thus: qHTS Assay for Lipid Storage Modulators (AID 1519; calls by dose curve). To be noted: Drosophila S3 cells, BODIPY lipid droplet/cell ratio, laser cytometry, cells loaded with oleic acid. The gist of the method:
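Cells seeded at 5,000 per well were treated with compounds over a concentration series and loaded with oleic acid (400 uM, as added). Lipid droplet fluorescence (488 nm excitation, 500-530 nm channel) was read by laser-scanning cytometry and normalized to 20 uM Triacsin C.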
(In general: Quantitative high-throughput screening tests each substance at several concentrations.)

The target in test [10] is Dual specificity protein kinase CLK4 (Homo sapiens) (UniProt Q9HAZ1). In words: qHTS Assay for Inhibitors of CDC-like Kinase 4 (Kinase-Glo Assay) (AID 1770; active = well fitted curve in the direction sought with a large enough effect; an effect the other way counts as inactive or inconclusive; also: % is scaled to controls: 0 for no effect and ±100 for the full control effect; nearly all actives have a fitted effect of over 65% in size). To be noted: recombinant Clk4, Kinase-Glo ATP depletion luminescence; series mostly up to 66.7 µM. The gist of the method: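 25 nM Clk4 with 100 uM RS repeat peptide and 1 uM ATP (final) in Tris pH7.5, 10 mM MgCl2, 4.5 h at room temperature. Remaining ATP measured by Kinase-Glo luciferase luminescence.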
Dual specificity protein kinase CLK4 (Homo sapiens), sequence (Q9HAZ1 whole entry, looked up): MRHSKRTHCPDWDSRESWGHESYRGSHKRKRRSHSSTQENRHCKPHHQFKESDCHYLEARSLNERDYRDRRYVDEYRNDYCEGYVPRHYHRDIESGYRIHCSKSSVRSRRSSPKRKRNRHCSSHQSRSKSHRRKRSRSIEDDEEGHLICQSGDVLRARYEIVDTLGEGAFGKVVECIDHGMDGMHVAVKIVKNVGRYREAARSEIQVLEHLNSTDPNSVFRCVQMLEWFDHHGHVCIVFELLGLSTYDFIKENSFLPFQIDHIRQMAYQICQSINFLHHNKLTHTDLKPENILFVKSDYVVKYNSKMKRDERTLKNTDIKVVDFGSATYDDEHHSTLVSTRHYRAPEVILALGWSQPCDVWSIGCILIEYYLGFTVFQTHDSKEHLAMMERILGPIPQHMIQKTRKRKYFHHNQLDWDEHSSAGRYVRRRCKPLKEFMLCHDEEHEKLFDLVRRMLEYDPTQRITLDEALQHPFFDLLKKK

Test [11] has the same target. The test is described as follows: qHTS Assay for Inhibitors of CDC-like Kinase 4 (ADP-Glo Assay) (AID 1771; active = well fitted curve in the direction sought with a large enough effect; an effect the other way counts as inactive or inconclusive; also: % is scaled to controls: 0 for no effect and ±100 for the full control effect; nearly all actives have a fitted effect of over 70% in size). The following applies: recombinant CLK4, ADP-Glo luminescence; series mostly up to 80 µM. The gist of the method: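 Kinase reaction: Clk4 at 25 nM, RS repeat peptide substrate at 100 uM, ATP at 1 uM, 1 hr, room temperature. Product ADP detected as luciferase signal via ADP-Glo.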

For test [12] the target is unchanged. The test is described as follows: qHTS Assay for Inhibitors of CDC-like Kinase 4 (ADP-FP Assay) (AID 1795; active = well fitted curve in the direction sought with a large enough effect; an effect the other way counts as inactive or inconclusive; also: % is scaled to controls: 0 for no effect and ±100 for the full control effect; nearly all actives have a fitted effect of over 60% in size). To be noted: Transcreener ADP fluorescence polarization; series mostly up to 50 µM. The procedure, abridged: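 Recombinant Clk4 (6.25 nM) phosphorylated 100 uM RS repeat peptide with 1 uM ATP in 25 mM Tris pH 7.5, 10 mM MgCl2, 0.5 mM EGTA, 2.5 mM DTT, 0.01% Triton X-100 for 1 h. ADP was detected by Transcreener ADP2 competitive fluorescence polarization after 30 min at room temperature.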

Test [13] has as its target Ubiquitin carboxyl-terminal hydrolase 1 (Homo sapiens) (UniProt O94782). In words: Inhibitors of USP1/UAF1: Pilot qHTS (AID 504865; active = well fitted curve in the direction sought with a large enough effect; an effect the other way counts as inactive or inconclusive;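 also: rhodamine fluorescence freed from ubiquitin-rhodamine substrate followed over time; top concentration of the series differs between compounds; % is scaled to controls: 0 for no effect and ±100 for the full control effect; nearly all actives have a fitted effect of over 35% in size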). To be noted: purified USP1/UAF1, Ub-rhodamine cleavage fluorescence; series mostly up to 54.9 µM. The procedure, abridged:
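USP1/UAF1 complex at 1 nM preincubated 15 min at room temperature with compound, then Ub-Rho substrate added at 150 nM final. Fluorescence (480/540 nm) read kinetically in 50 mM HEPES pH 7.8, 0.5 mM EDTA, 1 mM TCEP, 0.1 mg/ml BSA, 0.01% Tween-20.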

Test [14] can be described thus: Primary qHTS for small molecule stabilizers of the endoplasmic reticulum resident proteome: Secreted ER Calcium Modulated Protein (SERCaMP) assay (AID 1508630; active = well fitted curve in the direction sought with a large enough effect; an effect the other way counts as inactive or inconclusive; also: % is scaled to controls: 0 for no effect and ±100 for the full control effect). To be noted: SH-SY5Y GLuc-SERCaMP (Gaussia luciferase released on ER calcium loss) secretion, thapsigargin, luminescence; series mostly up to 38.4 µM. The procedure, abridged: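 GLuc-SERCaMP-expressing SH-SY5Y cells, pretreated 16 h with compound, are challenged with thapsigargin to empty ER calcium stores; after 4 h, coelenterazine is added directly to the medium and luminescence is imaged.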

The target of test [15] is 3',5'-cyclic-AMP phosphodiesterase 4B (Homo sapiens) (UniProt Q07343). The test is described as follows: qHTS Assay for Inhibitors of PDE-IV (AID 607; active = well fitted activation curve with a large enough effect in the main read-out, with a control signal flat, not every such curve was filed as active; also: % of control where 0% means no effect). The following applies: HEK293 ACTOne CNG channel cells, membrane potential fluorescence; series mostly up to 22.9 µM. The procedure, abridged:
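ACTOne HEK293 cells carry a modified cAMP-gated CNG channel and express endogenous PDE4; plated 1000 cells/well, compounds up to 22.9 uM final. Membrane-potential dye fluorescence (ex 535/em 590) was read; parental cells received 10 uM forskolin + 100 uM RO 20-1724.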

Test [16] addresses Cytochrome P450 3A4 (Homo sapiens) (UniProt P08684). In words: qHTS Assay for Inhibitors and Substrates of Cytochrome P450 3A4 (AID 884; active = well fitted curve in the direction sought with a large enough effect; an effect the other way counts as inactive or inconclusive; also: % is scaled to controls: 0 for no effect and ±100 for the full control effect; nearly all actives have a fitted effect of over 50% in size). To be noted: recombinant CYP3A4, Luciferin-PPXE luminescence; series mostly up to 57.1 µM. The gist of the method: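 20 nM human CYP3A4 with 25 uM Luciferin-PPXE (at KM) in 200 mM KPO4, preincubated 10 min with compound; NADPH regeneration started a 60 min RT reaction. Luciferin detected by luminescence, normalized to 57 uM ketoconazole as full inhibition.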

The mark [17] stands for this setting: at 7.69 µM (top of the series) unless noted.
Setting [18] is: measured here: cell count channel max response.
[19] abbreviates: measured here: lipid channel max response.

3',5'-cyclic-AMP phosphodiesterase 4B (Homo sapiens), sequence (Q07343 whole entry, looked up): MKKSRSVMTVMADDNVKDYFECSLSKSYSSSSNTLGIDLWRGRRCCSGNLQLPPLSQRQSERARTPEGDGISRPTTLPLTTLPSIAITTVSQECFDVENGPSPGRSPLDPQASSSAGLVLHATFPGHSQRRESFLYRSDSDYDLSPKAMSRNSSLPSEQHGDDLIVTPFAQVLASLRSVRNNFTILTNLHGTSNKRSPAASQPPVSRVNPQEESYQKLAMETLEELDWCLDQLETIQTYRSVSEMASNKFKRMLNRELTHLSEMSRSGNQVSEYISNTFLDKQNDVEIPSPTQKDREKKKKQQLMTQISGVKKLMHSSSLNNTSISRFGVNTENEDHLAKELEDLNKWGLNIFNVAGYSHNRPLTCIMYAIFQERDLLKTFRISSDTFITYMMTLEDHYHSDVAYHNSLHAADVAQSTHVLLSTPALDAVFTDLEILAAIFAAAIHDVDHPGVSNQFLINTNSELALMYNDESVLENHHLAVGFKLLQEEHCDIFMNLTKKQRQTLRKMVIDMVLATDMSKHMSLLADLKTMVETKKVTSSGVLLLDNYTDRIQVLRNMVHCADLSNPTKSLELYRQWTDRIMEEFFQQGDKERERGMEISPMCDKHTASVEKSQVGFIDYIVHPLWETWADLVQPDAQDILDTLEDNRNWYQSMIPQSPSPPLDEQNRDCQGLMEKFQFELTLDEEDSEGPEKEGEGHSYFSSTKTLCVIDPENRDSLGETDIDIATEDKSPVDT
Ubiquitin carboxyl-terminal hydrolase 1 (Homo sapiens), sequence (O94782 whole entry, looked up): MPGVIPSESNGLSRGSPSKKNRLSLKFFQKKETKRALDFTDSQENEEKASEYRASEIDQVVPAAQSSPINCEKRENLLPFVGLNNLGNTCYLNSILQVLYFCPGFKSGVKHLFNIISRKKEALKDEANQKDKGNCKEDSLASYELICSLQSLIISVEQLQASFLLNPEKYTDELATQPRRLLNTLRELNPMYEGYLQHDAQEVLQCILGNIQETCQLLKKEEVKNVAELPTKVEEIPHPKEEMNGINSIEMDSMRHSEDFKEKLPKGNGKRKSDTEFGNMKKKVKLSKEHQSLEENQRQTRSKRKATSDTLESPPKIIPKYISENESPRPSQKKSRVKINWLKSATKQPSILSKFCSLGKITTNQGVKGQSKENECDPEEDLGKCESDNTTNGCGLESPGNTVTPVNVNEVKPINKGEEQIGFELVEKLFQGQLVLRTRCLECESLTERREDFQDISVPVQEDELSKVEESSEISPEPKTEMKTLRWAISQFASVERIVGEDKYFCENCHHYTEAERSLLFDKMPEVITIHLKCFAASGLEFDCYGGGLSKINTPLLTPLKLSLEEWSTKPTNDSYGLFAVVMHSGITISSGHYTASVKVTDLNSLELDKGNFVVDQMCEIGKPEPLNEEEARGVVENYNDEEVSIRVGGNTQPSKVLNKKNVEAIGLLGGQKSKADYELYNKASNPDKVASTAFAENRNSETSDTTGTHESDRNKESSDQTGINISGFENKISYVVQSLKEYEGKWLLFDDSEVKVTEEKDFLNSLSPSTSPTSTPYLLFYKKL
Lysosomal acid glucosylceramidase (Homo sapiens), sequence (P04062 whole entry, looked up): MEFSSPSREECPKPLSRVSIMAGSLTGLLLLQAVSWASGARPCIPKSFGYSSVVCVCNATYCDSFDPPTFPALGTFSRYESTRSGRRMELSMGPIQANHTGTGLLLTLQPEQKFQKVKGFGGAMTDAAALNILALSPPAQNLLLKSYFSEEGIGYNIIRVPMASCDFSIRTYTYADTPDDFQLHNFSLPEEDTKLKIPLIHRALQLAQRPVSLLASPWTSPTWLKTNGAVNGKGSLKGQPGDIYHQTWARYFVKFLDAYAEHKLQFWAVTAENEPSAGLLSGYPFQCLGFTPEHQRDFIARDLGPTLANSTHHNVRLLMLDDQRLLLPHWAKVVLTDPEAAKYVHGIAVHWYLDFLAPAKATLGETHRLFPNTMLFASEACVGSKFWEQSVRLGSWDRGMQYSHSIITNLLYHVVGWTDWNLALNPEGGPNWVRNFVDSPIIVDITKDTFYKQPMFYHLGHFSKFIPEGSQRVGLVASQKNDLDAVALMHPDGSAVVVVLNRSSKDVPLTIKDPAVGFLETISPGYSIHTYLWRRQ
Glucocorticoid receptor (Homo sapiens), sequence (P04150 whole entry, looked up, the tested form may be a part): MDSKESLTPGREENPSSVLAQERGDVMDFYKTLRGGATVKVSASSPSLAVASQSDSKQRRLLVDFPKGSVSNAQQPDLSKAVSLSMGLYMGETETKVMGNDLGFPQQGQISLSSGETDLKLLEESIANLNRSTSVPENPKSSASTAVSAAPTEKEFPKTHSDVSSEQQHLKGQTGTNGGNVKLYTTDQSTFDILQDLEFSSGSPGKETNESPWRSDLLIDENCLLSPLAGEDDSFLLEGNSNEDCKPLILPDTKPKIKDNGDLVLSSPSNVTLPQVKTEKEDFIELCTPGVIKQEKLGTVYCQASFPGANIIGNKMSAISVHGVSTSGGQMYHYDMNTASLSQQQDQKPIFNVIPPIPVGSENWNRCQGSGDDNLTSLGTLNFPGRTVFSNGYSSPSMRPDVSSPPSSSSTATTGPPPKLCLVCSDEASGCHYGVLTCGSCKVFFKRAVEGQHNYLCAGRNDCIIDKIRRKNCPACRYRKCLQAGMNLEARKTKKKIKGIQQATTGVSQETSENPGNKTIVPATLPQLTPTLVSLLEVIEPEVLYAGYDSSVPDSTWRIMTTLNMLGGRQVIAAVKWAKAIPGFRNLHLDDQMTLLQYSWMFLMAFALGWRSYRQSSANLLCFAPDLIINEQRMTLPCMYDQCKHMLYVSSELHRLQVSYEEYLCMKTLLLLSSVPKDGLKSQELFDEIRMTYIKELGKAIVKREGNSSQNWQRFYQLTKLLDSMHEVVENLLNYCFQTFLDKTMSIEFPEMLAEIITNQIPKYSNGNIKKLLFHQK
Cytochrome P450 1A2 (Homo sapiens), sequence (P05177 whole entry, looked up): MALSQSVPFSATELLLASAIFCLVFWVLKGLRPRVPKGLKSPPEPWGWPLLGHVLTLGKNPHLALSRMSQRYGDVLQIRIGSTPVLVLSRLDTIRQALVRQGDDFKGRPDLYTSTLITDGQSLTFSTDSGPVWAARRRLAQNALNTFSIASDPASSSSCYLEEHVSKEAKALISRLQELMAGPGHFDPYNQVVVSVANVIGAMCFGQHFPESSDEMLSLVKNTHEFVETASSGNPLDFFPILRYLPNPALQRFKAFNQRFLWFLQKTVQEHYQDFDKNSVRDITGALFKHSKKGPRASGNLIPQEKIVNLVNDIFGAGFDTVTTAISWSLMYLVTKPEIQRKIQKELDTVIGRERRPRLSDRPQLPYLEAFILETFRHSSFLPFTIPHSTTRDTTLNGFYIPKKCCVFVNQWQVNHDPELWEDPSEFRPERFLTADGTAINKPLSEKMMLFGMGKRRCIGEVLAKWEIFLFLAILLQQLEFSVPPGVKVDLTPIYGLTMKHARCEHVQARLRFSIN
Cytochrome P450 3A4 (Homo sapiens), sequence (P08684 whole entry, looked up): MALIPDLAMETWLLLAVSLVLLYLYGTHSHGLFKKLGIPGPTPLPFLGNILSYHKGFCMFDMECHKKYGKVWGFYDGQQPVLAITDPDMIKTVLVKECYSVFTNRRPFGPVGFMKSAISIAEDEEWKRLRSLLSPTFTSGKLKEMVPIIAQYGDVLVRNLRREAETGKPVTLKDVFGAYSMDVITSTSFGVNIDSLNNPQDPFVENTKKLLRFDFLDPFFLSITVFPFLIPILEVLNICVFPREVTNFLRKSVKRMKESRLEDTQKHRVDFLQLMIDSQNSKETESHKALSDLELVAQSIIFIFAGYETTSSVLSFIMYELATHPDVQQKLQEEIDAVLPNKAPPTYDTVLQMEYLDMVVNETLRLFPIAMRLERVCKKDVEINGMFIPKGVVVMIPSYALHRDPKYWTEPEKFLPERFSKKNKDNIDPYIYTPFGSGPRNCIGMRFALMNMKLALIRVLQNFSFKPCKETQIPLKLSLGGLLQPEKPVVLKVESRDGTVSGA

Take `COc1ncc2nc(-c3ccccc3)c(=O)n(-c3ccccc3)c2n1`: the Potency in test [1] is > 11.4 µM (inactive); in [3] it was 2 µM (active); in [6], > 9.22 µM (inactive); in test [7], > 46 µM (inactive). The activity change, negative = inhibition was -21.5% (inactive) in test [2], 3.29% (inactive) in [4] (setting [17]) and 3.9% (inactive) in test [9] (at 57.5 µM (top of the series)). In test [5], the activity, negative = inhibition is -8.81% (inactive). The result in test [8] was inactive. Also, the max response in test [9] (setting [18]) was 10.3%; in [9] (setting [19]), 11.5%. Moreover, the Potency result in test [10], in test [11], in [12], in test [13] and in test [14] was “inactive” in each case.

For `Cc1nc2cnc(Nc3ccccc3)nc2n(CCC#N)c1=O`, the Potency in [1] is > 11.4 µM (inactive); in [3], 0.631 µM (active); in test [6], > 9.22 µM (inactive); in test [7] it was > 46 µM (inactive). Besides, the activity change, negative = inhibition in test [2] was -11.3% (inactive); in test [4] (setting [17]), -3.1% (inactive); in [9] (at 57.5 µM (top of the series)), -7.58% (inactive). Further, in test [5], the activity, negative = inhibition was -19.6% (inactive). In addition, the compound was classed as inactive in [8]. Further, the Potency entry in test [15], in test [10], in [11], in test [12], in test [13] and in test [14] was “inactive” each time. Besides, the max response in test [9] (setting [18]) was -11.1%; in [9] (setting [19]) it was -20.1%.

As to `Oc1ccc(/C=C\c2cc(O)cc(O)c2)cc1`, the activity change, negative = inhibition is -2.07% [at 17.2 µM] (inactive) in [2], -19.4% (inactive) in test [4] (at 17.2 µM (top of the series)), -5.74% (inactive) in test [4] (at 38 µM (top of the series)) and 2.61% (inactive) in test [9] (at 25.7 µM (top of the series)). Moreover, in test [5], the activity, negative = inhibition was -21.4% [at 17.2 µM] (inactive). Further, the compound was classed as inactive in [8]. The Potency entry in [15], in test [13] and in test [14] was “inactive” each time. The max response in test [9] (setting [18]) is -19.7%; in [9] (setting [19]) it was -17.5%.

`O=C(c1cccc(F)c1)N1CCC2(CCN(Cc3cc(C(F)(F)F)cc(C(F)(F)F)c3)CC2)CC1`: the Potency in test [1] was > 11.4 µM (inactive); in [7], > 46 µM (inactive). Further, the Potency entry in test [3], in [15], in test [16] and in [14] was “inactive” in each case. The activity, negative = inhibition in test [5] is 9.15% (inactive). For the same compound, the call in test [8] was inactive. The activity change, negative = inhibition in test [9] (at 57.5 µM (top of the series)) was 1.43% (inactive). Also, the max response was 10.5% in test [9] (setting [18]) and 12.9% in test [9] (setting [19]).
